Molecules are shown by their SMILES. About 8,000 (2.5%) of roughly 320,000 compounds were called active. This excerpt belongs to a sample that is enriched for actives. A number with no mark means an inactive call. No stated cut-off is given here; in the data, active means activation above about 47%; inactive means the rest.

Sequence of Aryl hydrocarbon receptor (Homo sapiens) (P35869 whole entry, looked up): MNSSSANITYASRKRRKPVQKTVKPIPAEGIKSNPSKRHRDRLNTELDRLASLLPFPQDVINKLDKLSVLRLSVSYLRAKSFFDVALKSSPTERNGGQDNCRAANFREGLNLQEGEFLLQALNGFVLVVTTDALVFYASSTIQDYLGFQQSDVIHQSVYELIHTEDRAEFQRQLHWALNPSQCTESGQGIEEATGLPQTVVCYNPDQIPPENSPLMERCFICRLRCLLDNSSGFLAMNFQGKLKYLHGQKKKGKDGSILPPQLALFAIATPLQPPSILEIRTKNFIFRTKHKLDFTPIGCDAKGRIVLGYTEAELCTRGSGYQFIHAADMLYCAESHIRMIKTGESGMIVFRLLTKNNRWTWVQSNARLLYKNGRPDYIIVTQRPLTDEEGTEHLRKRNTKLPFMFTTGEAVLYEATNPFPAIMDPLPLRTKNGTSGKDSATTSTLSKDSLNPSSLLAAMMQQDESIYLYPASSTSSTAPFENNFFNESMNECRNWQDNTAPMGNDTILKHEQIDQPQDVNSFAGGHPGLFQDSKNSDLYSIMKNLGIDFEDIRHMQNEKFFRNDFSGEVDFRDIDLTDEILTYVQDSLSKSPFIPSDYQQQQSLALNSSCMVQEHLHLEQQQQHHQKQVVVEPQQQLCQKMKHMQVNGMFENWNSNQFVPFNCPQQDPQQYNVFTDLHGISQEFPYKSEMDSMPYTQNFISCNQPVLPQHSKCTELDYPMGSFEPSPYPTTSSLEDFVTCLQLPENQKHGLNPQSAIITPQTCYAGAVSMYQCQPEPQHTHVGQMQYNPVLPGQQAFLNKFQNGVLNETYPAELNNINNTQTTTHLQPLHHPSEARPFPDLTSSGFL

This test addresses Aryl hydrocarbon receptor (Homo sapiens) (UniProt P35869). Put plainly: AHR activators, primary screen, cell-based, luminescence, luciferase reporter, human (AID 2796).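 Further: 0% = vehicle wells and 100% = reference agonist.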 The following applies: AHR-responsive luciferase reporter cells, at 5 µM, hits give high values. A general note: Reporter assays use an easily measured gene product as a stand-in for the process of interest.
On to `CCCCOc1ccc(CSC(=N)N)cc1[N+](=O)[O-]`, for which the activation was 15%.

With `CC(C)(C)OC(=O)C[C@@H]1C/C=C\C[C@@H](CC(=O)N(CCO)Cc2ccccc2)C(=O)N[C@H](Cc2ccccc2)COC1=O`, the activation is 2.29%.

Consider `Cc1cc2oc3ccc(NCCC4CCCN4C)cc3c(=O)c2cc1C` (stereo unspecified), for which the activation was 2.97%.

`[O-][N+]12CCCCC1CCCC2CO` (stereo unspecified): the activation was -0.51%.

In the case of `FC(F)(F)c1ccc2c3n(nc2c1)CCN=C3c1ccc(Cl)cc1`, the activation is 73.6% (active).

`CC(=O)c1ccc(NC(=O)Nc2ccc([N+](=O)[O-])cc2C)cc1`: the activation is -4.23%.

Consider `COc1ccc(Nc2nnc(C)c3ccccc23)cc1`, for which the activation was 102% (active).

Turning to `COc1ccc(Nc2cc(Sc3ccc(OC)cc3)ncn2)cc1`, the activation is 54% (active).

For the compound `O=c1c2cc(-c3ccccc3)sc2nc2n1N=C(c1cccs1)CS2`, the activation was 58.8% (active).

`O=C(Nc1ccc(C(=O)N2CCCCC2)cc1)c1cccc([N+](=O)[O-])c1`: the activation was -1.69%.

As to `CC(NS(=O)(=O)c1ccccc1)c1n[nH]c(=S)n1-c1ccccc1` (stereo unspecified), the activation was 2.32%.

`CCNC(=O)NNC(=O)C1CC(c2cccs2)=NO1` (stereo unspecified): the activation was 3.35%.

With `CSc1ccccc1NC(=O)c1cc(Cl)sc1Cl`, the activation is 0.71%.

As to `COc1ccc(OCC(=O)Nc2cc(C)c(Cl)cc2OC)c([N+](=O)[O-])c1`, the activation is 3.52%.

As to `Cc1ccc(C(=O)Cc2nnc(C)s2)cc1`, the activation is -0.8%.

As to `CC(OC(=O)c1cc2ccccc2[nH]1)C(=O)N(C)c1ccccc1` (stereo unspecified), the activation was 28.8%.

Take `C/C(CC1CC(C)(C)OC1=O)=N/Nc1nc(-c2ccccc2)cs1` (stereo unspecified): the activation was 124% (active).

In the case of `COn1c(-c2ccc(Cl)cc2Cl)nc2ncccc21`, the activation is 2.64%.

In the case of `O=S(=O)(Nc1ncccn1)c1ccc(NS(=O)(=O)c2cccc(Cl)c2Cl)cc1`, the activation is 0.76%.

On to `CCOC(=O)c1ccc(NC(=O)Cc2cccs2)cc1`, for which the activation is 0.34%.

Turning to `COc1ccccc1C(=O)NCC(=O)OCC(=O)NNC(=O)c1ccc(Br)cc1`, the activation is 0.52%.

As for `Cc1cc(/C=C2/NC(=O)NC2=O)c(C)n1-c1cccnc1`, the activation is 26.3%.

In the case of `Cc1c(NC(=O)c2cc(-c3ccc(Br)cc3)on2)c(=O)n(-c2ccccc2)n1C`, the activation was -3.47%.

Regarding `O=C(Nc1ccccc1Cl)c1ccccc1S(=O)(=O)c1ccccc1[N+](=O)[O-]`, the activation was 2.48%.

Regarding `C#CCNc1ccc(C(=O)OCC)cc1`, the activation was -1.69%.

Regarding `Brc1ccc(C2CC(c3ccccc3)=Nc3ccccc3N2)cc1` (stereo unspecified), the activation was 104% (active).

Turning to `Nc1nnn(CC(=O)N/N=C/c2ccccc2)n1`, the activation is 0.68%.

Consider `CC(C)CCN1CCN(Cc2ccc(C(F)(F)F)cc2)CC1CCO` (stereo unspecified), for which the activation was 1.42%.

For the compound `Cn1c(C(=O)NCCCN2CCN(c3cccc(Cl)c3)CC2)cc2c(=O)n(C)c3ccccc3c21`, the activation was 7.28%.

`CCOCCCNc1nc(-c2ccccc2)nc2ccccc12`: the activation was 13.5%.

As to `CCC1(C)Cc2c(sc3nc(SC)[nH]c(=O)c23)CO1` (stereo unspecified), the activation was -2.64%.

On to `CCCNC(=O)C(=O)Nc1cc2c3c(c1)CCC(=O)N3CCC2`, for which the activation is 28.5%.

With `O=C(COC(=O)c1ccc(F)cc1)NCC1COc2ccccc2O1` (stereo unspecified), the activation is -0.1%.

As for `CCC(=O)Nc1nc(C)c(C(=O)Nc2cccc(Cl)c2)s1`, the activation is 7.61%.

`O=Cc1c(NCCc2cccc(F)c2)c2ccccc2[nH]c1=O`: the activation is 1.73%.

`O=C(c1cc(C(=O)N2CCN(c3ccc(F)cc3)CC2)cc([N+](=O)[O-])c1)N1CCN(c2ccc(F)cc2)CC1`: the activation was 3.86%.

For the compound `COc1ccccc1NC(=O)C1=C(C)NC2=C(C(=O)CCC2)C1c1ccc(C)o1` (stereo unspecified), the activation was 102% (active).

Regarding `CC(=O)Oc1cccc(C(=O)Nc2ccccc2NC(=O)c2cccc(OC(C)=O)c2)c1`, the activation was 2.51%.

On to `COc1ccc(CCNc2cc(C)nc3c(-c4ccc(Cl)cc4)c(C)nn23)cc1OC`, for which the activation was 31.2%.

Take `O=C1NC(=O)C(c2ccc(Cl)cc2)N1` (stereo unspecified): the activation was -2.18%.

Regarding `COc1ccc(Br)cc1C(=O)NC(=S)Nc1cc(-c2nc3ccccc3[nH]2)ccc1C`, the activation was 36.6%.

Take `CCCc1cc(=O)[nH]c(SCC(=O)N2C(C)CCCC2C)n1` (stereo unspecified): the activation was 0.47%.

For `O=C(COc1ccccc1)Nc1cc2c3c(c1)CC(=O)N3CCC2`, the activation is 8.04%.

Turning to `COc1ccc(OCc2cc(C(=O)N3CCCC3)no2)c2ccccc12`, the activation was 50.9% (active).

Take `CCOC(=O)c1ccc(NC(=O)c2cc(=O)[nH]c3ccccc23)cc1`: the activation is -0.98%.

For the compound `Cc1cc(=O)n2[nH]c(-c3sccc3-n3c(C)ccc3C)cc2n1`, the activation is 10%.

In the case of `c1ccc(NCc2cccc3ccccc23)nc1`, the activation is 67.9% (active).

On to `O=C(OCc1ccc(Br)cc1)c1cccc(-c2nnc(-c3ccccc3)o2)c1`, for which the activation was 11.6%.

For the compound `Nc1nonc1-c1noc(-c2ccc(Br)o2)n1`, the activation was 14.2%.

As for `Cc1cccc(C)c1Nc1nnc(SCC(=O)NCCCN2CCCC2=O)s1`, the activation is -0.54%.

As to `CN1CCN(C(CNS(=O)(=O)c2cccs2)c2cccnc2)CC1` (stereo unspecified), the activation was 0.06%.

Turning to `CCC(C(=O)OC)n1cnc2c(oc3ccccc32)c1=O` (stereo unspecified), the activation is 2.16%.

Consider `CCCN1C(=O)C(NC(C)=O)c2cc(OC)ccc21` (stereo unspecified), for which the activation was 0.18%.

Regarding `C=CCOc1c(Br)cc(/C=N\n2nnnc2N)cc1OC`, the activation was 115% (active).

For `Cc1cccc(COc2ccccc2/C=N/Nc2ccc([N+](=O)[O-])cc2)c1`, the activation is 50.4% (active).

As to `O=c1[nH]c(/C=C/c2cccc(Br)c2)nc2ccccc12`, the activation was 22.6%.

Turning to `Cc1ccc2c(CC(=O)NCc3cccs3)coc2c1`, the activation is 8.24%.

For `Cn1ncc(Br)c1C(=O)NC1CCCC1`, the activation is -3.04%.

For `Nc1nc(C23CC4CC(CC(C4)C2)C3)cs1`, the activation is -0.51%.

With `O=C(CCn1c(=S)[nH]c2cc3c(cc2c1=O)OCO3)NCc1ccc(Cl)cc1`, the activation is -0.55%.

With `COc1ccccc1N1CCN(C(=O)Cn2nnc(-c3cccs3)n2)CC1`, the activation was 4.18%.

Source of the values: PubChem BioAssay AID2796 (The Scripps Research Institute Molecular Screening Center, 2010).
